# The campaign covered roughly 310,000 compounds. About 1,900 (0.61%) were called active. Roughly 8% stayed inconclusive and do not appear here. This is one part of a sample in which actives are shown more often than they occur. Unmarked numbers belong to inactive results. Calls come from the whole dose curve; tested in A549 cells.
# Assay: qHTS for Stage-Specific Inhibitors of Vaccinia Orthopoxvirus: mCherry Reporter Primary qHTS; note: nearly all actives have a fitted effect of over 35% in size
# Settings: Vaccinia virus mCherry reporter infection, fluorescence; series mostly up to 36.5 µM; activity change, negative = inhibition: at the top concentration
# % is set by controls: 0 for no effect and ±100 for the full control effect; potency is the fitted concentration of half-maximal effect.
Structure (SMILES),"activity change, negative = inhibition [%]",Potency,outcome
CC(C)Oc1c(Br)cc(Br)cc1/C=N/NC(N)=S,–,3.98 µM (active),–
O=C(CSc1nnc(CNC(=O)c2ccc(F)cc2)o1)Nc1ccc2c(c1)OCO2,-8.65,–,–
COc1ccc(-c2nnc(-c3ccc4ccccc4c3)o2)cc1,–,–,inactive
COc1ccc2[nH]c(C(=O)N3CCN(C)CC3)c(C)c2c1,–,–,inactive
Cc1[nH]c2ccccc2c1C(=O)c1cc([C@H](NC(=O)OC(C)(C)C)C(C)C)sc1N,–,inactive,–
CN(C)c1ccc(C=Nc2ccc(/C=C/c3ccnc4ccccc34)cc2)cc1,25.4,–,–
OC[C@@H]1CN(Cc2ccc(F)cc2)C[C@H](n2cnc3c(NC4CCCC4)ncnc32)O1,-6.71,–,–
CC1(Oc2ccc(Cl)cc2)CCN(Cc2csc3ccccc23)C1 (centres undefined),-6.34,–,–
CCOC(=O)c1cc2cc(OC)ccc2n1C1CCN(C)CC1,-10.5,–,–
CC1=C(C(=O)N(C(C)C)C(C)C)CC(CC(=O)NCC2CCCCC2)C(=O)N1Cc1ccccc1 (centres undefined),8.68,–,–
CC(=O)Nc1cccc(Nc2nc(-c3cccs3)nc3ccccc23)c1,–,7.08 µM (active),–
Cc1cc(C)nc(N/N=C/c2c(CO)cnc(C)c2O)n1,–,12.6 µM (active),–
CN(CC(=O)O)C(=O)c1ccccc1,-12.1,–,–
Cc1c(CCO)sc[n+]1CC(=O)c1ccc2ccccc2c1,39.9,–,–
Cc1nc2ccccc2cc1C(=O)N/N=C/c1ccc([N+](=O)[O-])cc1,-9.06,–,–
COC(=O)[C@]12CCCCC=C1N(Cc1ccco1)C(=O)[C@H](CC(=O)NCCCCc1ccccc1)C2,8.49,–,–
COc1ccccc1CNc1nc(Nc2ccccc2Cl)c2sccc2n1,7.85,–,–
CCC(CC)C(C(=O)NC1CCCC1)N1CCN(c2cc(C)nc3ccccc23)CC1 (centres undefined),19.7,–,–
CCOc1ccc(OCc2ccc(C(=O)N(C)c3ccccc3)o2)cc1,-11.1,–,–
CCN1CCN(c2ncnc3c2cnn3-c2ccc(C)c(C)c2)CC1,-9.72,–,–
O=C(c1ccc(C(F)(F)F)cc1)N1CCC(=O)N([C@H](COCc2ccccc2)Cc2ccccc2)CC1,3.14,–,–
COc1ccc2sc(-c3ccc(N(C)C)cc3)c(C#CCO)c2c1,–,12.6 µM (active),–
CC1CCN(C2=NC(=O)/C(=C/c3ccc(O)cc3)S2)CC1,–,–,inactive
O=C(C1CC(=O)N(C2CCCCC2)C1)N1CCN(c2ccccc2)CC1 (centres undefined),-0.781,–,–
CN1CCc2nc(SC(C(=O)O)c3ccccc3)c(C#N)c(-c3cccs3)c2C1 (centres undefined),-13.5,–,–

Structure (SMILES),"activity change, negative = inhibition [%]",Potency,outcome
O=C(CCCN1C(=O)/C(=C/c2cccs2)SC1=S)Nc1ccc(O)cc1,–,10 µM (active),–
COc1cccc(C(O)c2nc(-c3ccc(C)c(C)c3)cs2)c1 (centres undefined),1.77,–,–
Cc1cccc(C(=O)C(O)(c2ccccc2)C2CCCCC2=O)c1 (centres undefined),-0.222,–,–
COC(=O)[C@]12CCCCC=C1N(Cc1ccco1)C(=O)[C@H](CC(=O)NCC1CCCCC1)C2,32.7,–,–
CC(C)=C(NC(=O)c1ccccc1)C(=O)N/N=C(\C)c1ccccc1O,–,–,inactive
CCCCCCCCN1C(=O)[C@H](CC(=O)NCC23CC4CC(CC(C4)C2)C3)C[C@@]2(C(=O)OC)CCCCC=C12,8.61,–,–
C=CC[C@@H](Cc1ccc(F)cc1)C(=O)OC[C@H]1CCCN1C(=O)[C@H](CC=C)CC(=O)N(CCO)Cc1ccccc1,–,–,inactive
CN(C)c1ccc(/C=N\Nc2ccc([N+](=O)[O-])cc2[N+](=O)[O-])cc1Cl,-14.1,–,–
CCN(CC)c1ccc(/C=N/Nc2nc(C)cc(C)n2)c(O)c1,–,2.51 µM (active),–
CCOc1ccc(/C=N\NC(=O)c2c(C)nc3cc(C)ccn23)cc1,-22.5,–,–
CCOC(=O)c1ccn(S(=O)(=O)c2ccc(C)cc2)c1-c1ccccc1,6.9,–,–
OC[C@@H]1CN(Cc2ccncc2)C[C@H](n2cnc3c(N4CCN(c5ccccc5)CC4)ncnc32)O1,–,11.2 µM (active),–
CSc1nc(Nc2ccc(F)cc2)cc(-c2ccccc2)n1,-19,–,–
Nc1nonc1-n1nnc(C(=O)N/N=C/c2cc(Br)ccc2O)c1CSC1=NCCS1,–,7.08 µM (active),–
CCCNC(=O)C1(C)CCCN(C(=O)c2oc3ccccc3c2C)C1 (centres undefined),3.6,–,–
CC(C)Sc1nc(N)nc2c1ncn2C1OC(CO)C(O)C1O (centres undefined),-9.34,–,–
O=C(Nc1ccc2c(c1)OCCO2)C(C1CC1)N1CCC(Cc2ccccc2)CC1 (centres undefined),44.7,–,–
C=CCC[C@H](Cc1ccc(F)cc1)C(=O)OC[C@@H](NC(=O)[C@@H](CC=C)CC(=O)N[C@H](CO)Cc1ccccc1)C(C)(C)C,–,12.6 µM (active),–
CCOC(=O)[C@]12CCCC=C1N(Cc1cccc3ccccc13)C(=O)[C@H](CC(=O)NCC13CC4CC(CC(C4)C1)C3)C2,-0.908,–,–
CCC(C)N1C(=O)S/C(=C/c2ccc(Sc3nc4ccccc4[nH]3)o2)C1=O (centres undefined),–,12.6 µM (active),–
CC1=C(C(=O)Nc2ccccc2)SCCO1,–,–,inactive
Cc1nn(-c2ccccc2)c(C)c1NC(=O)COC(=O)Cc1ccccc1,-14.2,–,–
O=C(Nc1ccc(Cl)cn1)c1ccccc1-c1ccccc1,-7.03,–,–
Cc1cc(-c2ccc(C)c(S(=O)(=O)N3c4ccccc4CC3C)c2)on1 (centres undefined),-11,–,–

# — PubChem BioAssay AID720579 (National Center for Advancing Translational Sciences (NCATS), 2013)
